# Experimental data reported in PubChem BioAssay (NCI).
# About 79,000 compounds went through this panel and 15% of them were active in at least one assay; those are over-represented in the sample as a whole. A number with no mark means an inactive call. Active and inactive are the calls of the source. Cut-off read from the data, not from the text of the source: active = growth inhibition above about 70%; inactive = the rest.
# Experiments:
# [1] = NCI Yeast Anticancer Drug Screen. Data for the rad50 strain (AID 155);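 note: 0% = growth of vehicle-only cultures of the same strain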; settings: S. cerevisiae rad50 strain growth inhibition, stronger effect = higher value
# Summary of the method: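 Relative growth inhibition (compound vs vehicle) was measured in yeast with a defined repair-gene alteration.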
# [2] = NCI Yeast Anticancer Drug Screen. Data for the mec2-1 strain (AID 157); settings: S. cerevisiae mec2-1 strain, stronger effect = higher value
# Summary of the method: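 Vehicle-treated cultures served as reference for growth inhibition of compound-exposed mec2-1 yeast.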
# [3] = NCI Yeast Anticancer Drug Screen. Data for the sgs1 mgt1 strain (AID 161);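 note: 0% = growth of cultures given vehicle only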; settings: S. cerevisiae sgs1 mgt1 strain, stronger effect = higher value
# Summary of the method: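 Mutant yeast exposed to compound; growth scored against vehicle-only wells.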
# [4] = NCI Yeast Anticancer Drug Screen. Data for the cln2 rad14 strain (AID 165);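 note: 0% = growth equal to vehicle treated cultures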; settings: S. cerevisiae cln2 rad14 strain, stronger effect = higher value
# Summary of the method: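 Each compound was tested on cln2 rad14 yeast. Inhibition of growth was calculated against vehicle-exposed controls.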
# [5] = NCI Yeast Anticancer Drug Screen. Data for the bub3 strain (AID 167); settings: S. cerevisiae bub3 mutant strain, stronger effect = higher value
# Summary of the method: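 Screening used yeast with an engineered genetic alteration affecting cell cycle control. Compound-exposed cultures were compared with vehicle cultures, and reduced growth was taken as inhibition.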
# [6] = NCI Yeast Anticancer Drug Screen. Data for the mlh1 rad18 strain (AID 175); settings: S. cerevisiae mlh1 rad18 strain growth inhibition, stronger effect = higher value
# Summary of the method: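 Vehicle-treated cultures served as the reference for growth inhibition in a yeast strain carrying DNA damage repair alterations exposed to each compound.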
# [7] = at 5.0 µM (retest, dose inferred, filed as 0.5)
# [8] = at 50.0 µM (retest, dose inferred, filed as 5.0)
SMILES,"growth inhibition [1, 7]","growth inhibition [1, 8]",growth inhibition ([1]; at 50.0 µM),"growth inhibition [2, 7]","growth inhibition [2, 8]",growth inhibition ([2]; at 50.0 µM),"growth inhibition [3, 7]","growth inhibition [3, 8]",growth inhibition ([3]; at 50.0 µM),"growth inhibition [4, 7]","growth inhibition [4, 8]",growth inhibition ([4]; at 50.0 µM),"growth inhibition [5, 7]","growth inhibition [5, 8]",growth inhibition ([5]; at 50.0 µM),"growth inhibition [6, 7]","growth inhibition [6, 8]",growth inhibition ([6]; at 50.0 µM)
CC(=O)C(=Cc1ccc(C=C(C(C)=O)C(C)=O)cc1)C(C)=O,-1%,30%,45%,5%,40%,58.5%,11%,61%,58.5%,11%,8%,46.4%,-5%,30%,4.7%,22%,91% (active),94.7% (active)
N=C(N)c1ccc2oc3ccc(C(=N)N)cc3c(=O)c2c1,8%,65%,57.8%,3%,70% (active),29.9%,21%,76% (active),65.5%,11%,65%,71.8% (active),-4%,76% (active),38%,10%,77% (active),73.4% (active)
CCCCCCCCCN(CCCCCCCCC)CC(O)c1cc2c(c3ccccc13)CCCC2 (stereo not given),9%,93% (active),99% (active),38%,96% (active),91% (active),53%,97% (active),99% (active),7%,90% (active),98.9% (active),11%,93% (active),95.8% (active),46%,95% (active),98.8% (active)
O=C1C=CC(=Nc2cc3c(cc2Br)-c2ccccc2C3Br)O1 (stereo not given),23%,99% (active),28.9%,20%,99% (active),79.8% (active),15%,100% (active),21.4%,6%,99% (active),-12.8%,7%,99% (active),-3.95%,26%,99% (active),28.9%
CN(C)CCC(=O)C(=Cc1cc(Cl)cc(Cl)c1)C(=O)CCN(C)C,2%,98% (active),96.3% (active),-19%,99% (active),99% (active),12%,99% (active),85.2% (active),0%,98% (active),40.6%,-8%,98% (active),97.8% (active),-4%,97% (active),97.5% (active)
O=C1/C(=C/O)CCc2c1ccc1ccccc21,15%,98% (active),98.4% (active),9%,99% (active),99% (active),-9%,98% (active),99.1% (active),6%,99% (active),97.7% (active),10%,98% (active),98.9% (active),17%,98% (active),96.2% (active)
CC(=O)OC1CCC2(C)C3CCC4(C)C(C(C)CCCC(C)C)CCC4C3CCC23OC13C (stereo not given),2%,12%,31.9%,-17%,23%,6.2%,-5%,52%,72.7% (active),-3%,6%,-19.2%,-3%,-4%,-8.05%,24%,59%,35.7%
CCOC(=O)C(C(=O)OCC)C(=O)c1ccccc1C(=O)c1ccccc1,-12%,44%,60.8%,-17%,23%,34%,-9%,55%,56.9%,-2%,2%,14.8%,-3%,32%,51.5%,1%,59%,80.6% (active)
Clc1cccc(N2CCN(c3c4c(nc5ccccc35)CCCCC4)CC2)c1,81% (active),94% (active),93% (active),93% (active),99% (active),95.5% (active),87% (active),96% (active),95.2% (active),28%,89% (active),93.2% (active),73% (active),93% (active),92.1% (active),92% (active),95% (active),93.9% (active)
CCOC(=O)/C(Cl)=C(\OCC)C(=O)OCC,14%,10%,-6.4%,6%,13%,12.3%,2%,19%,20%,-5%,19%,44.9%,-1%,8%,26.4%,12%,22%,21.1%
